In all, about 9,900 sequences were measured (“r (bound/input frequency ratio)”: median about 0.7, highest 2% from about 6.5 on). For the sample, the highest values were picked, then their nearest neighbours and some sequences at random.
B1: ENSMUSG00000028439.233|Fam219a (ssRNA)
RNA: GGGAGUUCUACAGUCCGACGAUCGCUUCGAUAUCCGCAUGCUACACCGACAGAGUCUUUUCAUACCAGAAGGAAUUUCUUCACAGGAGUUUCUGCAAAAGACUAUGACAUCUGUGUGUCUGUGGUCUCACGAGGUACCUGGAGGUGUAUGUGCACGGACAUGGGAAGUACGUGAAGAUUUAUUUCGGGAAAAGUGGUGUGUGUGUAGCUGUACUGGGUGUCAUGUAUGCUGUUGCUUCUGCUGCUGGUCUGGUCUGAGGGAGGAAAGCUGAGGCUGUAGCUCAGUGAGAUGGUGGCUCUCCCACUCUUGCGGUCGCACUAGUGUGGAAUUCUCGGGUGUCAAGG
B2: ENSMUSG00000058297.19|Spock2|137:141;145:158;167:178;192:198;207:216;222:247 (ssRNA)
RNA: GGGAGUUCUACAGUCCGACGAUCGCUUCGAUAUCCGCAUGCUACGACGGCCUCGGCAGGCCAGGGUGCCGACGGCCAGAAAGACAGGCCAGAAGAGACCUGGACAACAGCAGGCAACUUAGCAAAUGGAUCCGGAAGUCAGUGCGGAGGACCCUGGCUCCAGUGGGGGAGGACUGGGGACACACGCUACACACAUACACACAUAUGAGAACACACACAUACAUGUGAGAUGUGACACACACAUGUGAGAACACACAUACUGAGAACACACACACACACACACACACACACAUGUGAGUCACCCCUCUUGCGGUCGCACUAGUGUGGAAUUCUCGGGUGUCAAGG
B3: ENSMUSG00000058297.19|Spock2 (ssRNA)
RNA: GGGAGUUCUACAGUCCGACGAUCGCUUCGAUAUCCGCAUGCUACGACGGCCUCGGCAGGCCAGGGUGCCGACGGCCAGAAAGACAGGCCAGAAGAGACCUGGACAACAGCAGGCAACUUAGCAAAUGGAUCCGGAAGUCAGUGCGGAGGACCCUGGCUCCAGUGGGGGAGGACUGGGGAGUGUGGCUUGUGUGUAUGUGUGAUAUGAGAUGUGUGUGUAUGAUGUGAGAUGUGAGUGUGUGAUGUGAGAUGUGUGUAUGUGAGAUGUGUGUGUGUGUGUGUGUGUGUGUGAUGUGAGUCACCCCUCUUGCGGUCGCACUAGUGUGGAAUUCUCGGGUGUCAAGG
B4: ENSMUSG00000058297.18|Spock2 (ssRNA)
RNA: GGGAGUUCUACAGUCCGACGAUCGCUUCGAUAUCCGCAUGCUAAGCCCUCGACGGCCUCGGCAGGCCAGGGUGCCGACGGCCAGAAAGACAGGCCAGAAGAGACCUGGACAACAGCAGGCAACUUAGCAAAUGGAUCCGGAAGUCAGUGCGGAGGACCCUGGCUCCAGUGGGGGAGGACUGGGGAGUGUGGCUUGUGUGUAUGUGUGAUAUGAGAUGUGUGUGUAUGAUGUGAGAUGUGAGUGUGUGAUGUGAGAUGUGUGUAUGUGAGAUGUGUGUGUGUGUGUGUGUGUGUGUGAUGUGAGCUCUUGCGGUCGCACUAGUGUGGAAUUCUCGGGUGUCAAGG
B5: ENSMUSG00000058297.18|Spock2|143:147;151:164;173:184;198:204;213:222;228:253 (ssRNA)
RNA: GGGAGUUCUACAGUCCGACGAUCGCUUCGAUAUCCGCAUGCUAAGCCCUCGACGGCCUCGGCAGGCCAGGGUGCCGACGGCCAGAAAGACAGGCCAGAAGAGACCUGGACAACAGCAGGCAACUUAGCAAAUGGAUCCGGAAGUCAGUGCGGAGGACCCUGGCUCCAGUGGGGGAGGACUGGGGACACACGCUACACACAUACACACAUAUGAGAACACACACAUACAUGUGAGAUGUGACACACACAUGUGAGAACACACAUACUGAGAACACACACACACACACACACACACACAUGUGAGCUCUUGCGGUCGCACUAGUGUGGAAUUCUCGGGUGUCAAGG
B6: ENSMUSG00000058297.22|Spock2 (ssRNA)
RNA: GGGAGUUCUACAGUCCGACGAUCGCUUCGAUAUCCGCAUGCUAAGGGUGCCGACGGCCAGAAAGACAGGCCAGAAGAGACCUGGACAACAGCAGGCAACUUAGCAAAUGGAUCCGGAAGUCAGUGCGGAGGACCCUGGCUCCAGUGGGGGAGGACUGGGGAGUGUGGCUUGUGUGUAUGUGUGAUAUGAGAUGUGUGUGUAUGAUGUGAGAUGUGAGUGUGUGAUGUGAGAUGUGUGUAUGUGAGAUGUGUGUGUGUGUGUGUGUGUGUGUGAUGUGAGUCACCCAAAGGUCCCUAUGUUAUUCUCUUGCGGUCGCACUAGUGUGGAAUUCUCGGGUGUCAAGG
B7: ENSMUSG00000058297.20|Spock2 (ssRNA)
RNA: GGGAGUUCUACAGUCCGACGAUCGCUUCGAUAUCCGCAUGCUACCUCGGCAGGCCAGGGUGCCGACGGCCAGAAAGACAGGCCAGAAGAGACCUGGACAACAGCAGGCAACUUAGCAAAUGGAUCCGGAAGUCAGUGCGGAGGACCCUGGCUCCAGUGGGGGAGGACUGGGGAGUGUGGCUUGUGUGUAUGUGUGAUAUGAGAUGUGUGUGUAUGAUGUGAGAUGUGAGUGUGUGAUGUGAGAUGUGUGUAUGUGAGAUGUGUGUGUGUGUGUGUGUGUGUGUGAUGUGAGUCACCCAAAGGUCUCUUGCGGUCGCACUAGUGUGGAAUUCUCGGGUGUCAAGG
B8: ENSMUSG00000058297.20|Spock2|131:135;139:152;161:172;186:192;201:210;216:241 (ssRNA)
RNA: GGGAGUUCUACAGUCCGACGAUCGCUUCGAUAUCCGCAUGCUACCUCGGCAGGCCAGGGUGCCGACGGCCAGAAAGACAGGCCAGAAGAGACCUGGACAACAGCAGGCAACUUAGCAAAUGGAUCCGGAAGUCAGUGCGGAGGACCCUGGCUCCAGUGGGGGAGGACUGGGGACACACGCUACACACAUACACACAUAUGAGAACACACACAUACAUGUGAGAUGUGACACACACAUGUGAGAACACACAUACUGAGAACACACACACACACACACACACACACAUGUGAGUCACCCAAAGGUCUCUUGCGGUCGCACUAGUGUGGAAUUCUCGGGUGUCAAGG
B9: ENSMUSG00000058297.21|Spock2|125:129;133:146;155:166;180:186;195:204;210:235 (ssRNA)
RNA: GGGAGUUCUACAGUCCGACGAUCGCUUCGAUAUCCGCAUGCUACAGGCCAGGGUGCCGACGGCCAGAAAGACAGGCCAGAAGAGACCUGGACAACAGCAGGCAACUUAGCAAAUGGAUCCGGAAGUCAGUGCGGAGGACCCUGGCUCCAGUGGGGGAGGACUGGGGACACACGCUACACACAUACACACAUAUGAGAACACACACAUACAUGUGAGAUGUGACACACACAUGUGAGAACACACAUACUGAGAACACACACACACACACACACACACACAUGUGAGUCACCCAAAGGUCCCUAUCUCUUGCGGUCGCACUAGUGUGGAAUUCUCGGGUGUCAAGG
B10: ENSMUSG00000058297.21|Spock2 (ssRNA)
RNA: GGGAGUUCUACAGUCCGACGAUCGCUUCGAUAUCCGCAUGCUACAGGCCAGGGUGCCGACGGCCAGAAAGACAGGCCAGAAGAGACCUGGACAACAGCAGGCAACUUAGCAAAUGGAUCCGGAAGUCAGUGCGGAGGACCCUGGCUCCAGUGGGGGAGGACUGGGGAGUGUGGCUUGUGUGUAUGUGUGAUAUGAGAUGUGUGUGUAUGAUGUGAGAUGUGAGUGUGUGAUGUGAGAUGUGUGUAUGUGAGAUGUGUGUGUGUGUGUGUGUGUGUGUGAUGUGAGUCACCCAAAGGUCCCUAUCUCUUGCGGUCGCACUAGUGUGGAAUUCUCGGGUGUCAAGG
B11: ENSMUSG00000058297.5|Spock2|221:225;229:242;251:259 (ssRNA)
RNA: GGGAGUUCUACAGUCCGACGAUCGCUUCGAUAUCCGCAUGCUAAGAAGAGGCAGGGGAGGAGGCCGAGGAGGAGGAGGGUGAGGCGGGUGAGGCAGAUGAUGGAGGCUACAUCUGGUAGAUAGCCCUCGACGGCCUCGGCAGGCCAGGGUGCCGACGGCCAGAAAGACAGGCCAGAAGAGACCUGGACAACAGCAGGCAACUUAGCAAAUGGAUCCGGAAGUCAGUGCGGAGGACCCUGGCUCCAGUGGGGGAGGACUGGGGACACACGCUACACACAUACACACAUAUGAGAACACACACAACUCUUGCGGUCGCACUAGUGUGGAAUUCUCGGGUGUCAAGG

These binders were tested against TDP-43 (Homo sapiens, UniProt Q13148 1-414) (assay: RNA Bind-n-Seq with designed 260-mer pool; 25 mM Tris-HCl, 150 mM KCl, 3 mM MgCl2, BSA (printed 500 mg/mL), 20 units/mL SUPERase IN; pH not stated; 500 nM RNA pool, 1 h, 4 C; TDP-43 5, 50, 500 nM; high values mean tight binding). Settings: protein: recombinant; tags: SBP (GST cleaved off with PreScission; pGEX-GST-SBP).
Chain of TDP-43 (Q13148 whole entry): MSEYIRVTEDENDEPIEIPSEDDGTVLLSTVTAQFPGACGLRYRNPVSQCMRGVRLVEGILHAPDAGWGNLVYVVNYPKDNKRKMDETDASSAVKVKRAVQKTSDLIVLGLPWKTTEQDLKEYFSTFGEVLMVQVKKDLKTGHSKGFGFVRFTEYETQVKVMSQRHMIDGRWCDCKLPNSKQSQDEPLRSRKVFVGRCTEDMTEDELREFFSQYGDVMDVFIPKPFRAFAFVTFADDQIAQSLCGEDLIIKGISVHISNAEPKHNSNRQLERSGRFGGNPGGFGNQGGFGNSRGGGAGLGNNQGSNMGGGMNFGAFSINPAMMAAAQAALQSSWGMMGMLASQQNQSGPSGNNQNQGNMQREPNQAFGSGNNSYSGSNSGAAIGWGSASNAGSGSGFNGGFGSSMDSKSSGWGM
Procedure, shortened: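 Recombinant SBP-tagged TDP-43 at 5, 50 or 500 nM was captured on streptavidin beads, then incubated 1 h at 4 °C with 500 nM of an in vitro-transcribed 260-nt 3′ UTR oligo pool in 25 mM Tris-HCl, 150 mM KCl, 3 mM MgCl2, BSA and SUPERase IN. Bound RNA was washed, eluted with biotin, reverse transcribed, PCR-amplified and sequenced. Binding is R, each oligo's mapped-read-normalized abundance in the bound sample divided by its abundance in input. Duplicates used two independent protein batches.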

Row | Binder | binding signal
1 | B1 | 3.93 R (bound/input frequency ratio)
2 | B2 | 3.73 R (bound/input frequency ratio)
3 | B3 | 6.67 R (bound/input frequency ratio)
4 | B4 | 7.4 R (bound/input frequency ratio)
5 | B5 | 3.16 R (bound/input frequency ratio)
6 | B6 | 5.79 R (bound/input frequency ratio)
7 | B7 | 8.16 R (bound/input frequency ratio)
8 | B8 | 1.82 R (bound/input frequency ratio)
9 | B9 | 2.78 R (bound/input frequency ratio)
10 | B10 | 6.78 R (bound/input frequency ratio)
11 | B11 | 2.97 R (bound/input frequency ratio)
